Results on 40 compounds are retold here after PubChem BioAssay.

Where “and” joins values, the source holds several entries; their conditions need not be identical. Identical values can stand only once. The list shows a part of the results. Calls of active or inactive are those of the source. Rule as the data show it, unless noted: active = inhibition above about 28%; inactive = the rest.

Photoreceptor-specific nuclear receptor (Homo sapiens), sequence (Q9Y5X4 whole entry, looked up): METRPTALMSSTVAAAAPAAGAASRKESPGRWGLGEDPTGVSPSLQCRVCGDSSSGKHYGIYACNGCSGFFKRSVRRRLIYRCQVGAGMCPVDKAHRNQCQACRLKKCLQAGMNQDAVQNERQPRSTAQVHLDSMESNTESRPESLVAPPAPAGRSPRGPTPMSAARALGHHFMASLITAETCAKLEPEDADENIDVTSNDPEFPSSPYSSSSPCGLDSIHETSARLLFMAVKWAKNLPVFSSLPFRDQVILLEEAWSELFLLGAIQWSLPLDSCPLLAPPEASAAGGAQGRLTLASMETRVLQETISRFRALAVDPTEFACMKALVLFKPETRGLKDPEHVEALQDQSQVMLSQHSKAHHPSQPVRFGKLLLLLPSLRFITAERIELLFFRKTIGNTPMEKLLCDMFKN
Nuclear receptor coactivator 1 (Homo sapiens), sequence (Q15788 whole entry, looked up, the tested form may be a part): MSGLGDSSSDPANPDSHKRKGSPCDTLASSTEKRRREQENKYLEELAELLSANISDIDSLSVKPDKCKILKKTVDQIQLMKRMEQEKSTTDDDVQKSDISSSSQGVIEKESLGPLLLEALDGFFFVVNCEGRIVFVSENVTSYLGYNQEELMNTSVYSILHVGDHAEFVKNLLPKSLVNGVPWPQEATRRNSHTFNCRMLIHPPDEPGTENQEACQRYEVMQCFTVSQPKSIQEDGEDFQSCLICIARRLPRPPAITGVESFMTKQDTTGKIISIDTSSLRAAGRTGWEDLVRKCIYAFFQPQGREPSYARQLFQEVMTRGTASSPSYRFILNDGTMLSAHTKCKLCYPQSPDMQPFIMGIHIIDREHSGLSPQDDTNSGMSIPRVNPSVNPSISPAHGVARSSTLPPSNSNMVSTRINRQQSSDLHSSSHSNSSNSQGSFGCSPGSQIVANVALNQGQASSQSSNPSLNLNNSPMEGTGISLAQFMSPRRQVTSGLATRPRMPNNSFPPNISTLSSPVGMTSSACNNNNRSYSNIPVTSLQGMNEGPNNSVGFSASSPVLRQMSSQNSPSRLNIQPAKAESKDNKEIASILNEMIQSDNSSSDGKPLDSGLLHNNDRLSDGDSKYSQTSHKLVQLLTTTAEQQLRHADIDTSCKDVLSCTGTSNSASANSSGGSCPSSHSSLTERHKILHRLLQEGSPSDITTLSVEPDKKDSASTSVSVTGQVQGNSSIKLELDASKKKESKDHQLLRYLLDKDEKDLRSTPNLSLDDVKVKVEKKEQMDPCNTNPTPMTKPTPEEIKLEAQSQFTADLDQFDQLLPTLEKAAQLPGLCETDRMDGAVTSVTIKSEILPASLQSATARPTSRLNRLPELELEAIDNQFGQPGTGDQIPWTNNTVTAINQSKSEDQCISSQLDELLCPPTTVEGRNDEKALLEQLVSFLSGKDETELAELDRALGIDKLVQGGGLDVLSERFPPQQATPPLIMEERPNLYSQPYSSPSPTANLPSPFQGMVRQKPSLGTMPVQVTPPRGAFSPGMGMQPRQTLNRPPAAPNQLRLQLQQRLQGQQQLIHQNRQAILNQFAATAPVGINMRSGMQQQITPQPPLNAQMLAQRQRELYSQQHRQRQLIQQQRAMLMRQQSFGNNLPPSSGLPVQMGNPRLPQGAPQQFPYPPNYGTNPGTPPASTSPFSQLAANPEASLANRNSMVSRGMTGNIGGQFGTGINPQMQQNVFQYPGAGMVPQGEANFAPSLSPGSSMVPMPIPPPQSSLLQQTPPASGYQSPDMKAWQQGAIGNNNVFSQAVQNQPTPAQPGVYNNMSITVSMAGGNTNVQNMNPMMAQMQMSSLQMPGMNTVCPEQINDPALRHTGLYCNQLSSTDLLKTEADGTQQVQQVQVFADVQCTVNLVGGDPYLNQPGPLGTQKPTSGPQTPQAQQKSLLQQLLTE

One experiment concerns the target Nuclear receptor coactivator 1 (Homo sapiens) (UniProt Q15788). As to the kind of experiment: NCOA1 GAL4-fusion reporter inhibition – cell-based, luminescence, quadruplicate, confirmation (AID 588820;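 active = mean inhibition above 46.68%, the untreated control wells mean plus 3 SD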;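 also: 0% = DMSO wells and 100% = gossypol 36 µM treated wells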). Particulars: HEK293 GAL4-SRC1 luciferase reporter, at 3.6 µM, hits give high values. (In general: In a reporter assay the amount or activity of a reporter protein is the signal.)
As usually defined, the inhibition is the change of the read-out against control, counted positive when it falls. For `CC(=O)Nc1ccc(-c2csc(NC(=O)Nc3ccccc3)n2)cc1`, the inhibition was -38.2% (inactive).
Same read-out and setting: with `O=c1oc2ccccc2cc1-c1cn(-c2ccccc2)c(=S)[nH]1` the figure was -68.1% (inactive); with `CCc1ccc(N(CC)c2ncnc3nc[nH]c23)cc1`, 56.7% (active).
Take `COc1cc(SC)ccc1C(=O)Nc1nc(C)cs1`: the inhibition is -68.3% (inactive).

System in the next experiment: not listed separately
As to the kind of experiment: repression of VP16-driven luciferase reporter – cell-based, luminescence, high throughput, counter-screen for SRC1 inhibitor project (AID 588824; in the data active = inhibition above about 25%). Particulars: cell-based VP16 transactivation luciferase luminescence; at 3.6 µM; hits give high values.
Regarding `CC1(C)CC[C@]2(C(=O)n3ccnc3)CC[C@]3(C)[C@H](C(=O)C=C4[C@@]5(C)C=C(C#N)C(=O)C(C)(C)[C@@H]5CC[C@]43C)[C@@H]2C1`, the inhibition is 93.8% (active).
Same read-out and setting: the figure for `CC(=NNC(=S)N1CCCC1)c1ccccn1` is 66.4% (active); for `CC(=O)Nc1ccc(-c2csc(NC(=O)Nc3ccccc3)n2)cc1` it is -3.98% (inactive); for `O=c1oc2ccccc2cc1-c1cn(-c2ccccc2)c(=S)[nH]1` it is -22.7% (inactive).
Still for that read-out and setting: with `CCc1ccc(N(CC)c2ncnc3nc[nH]c23)cc1` the figure was 36.9% (active).
The same measure, in the same setting: the figure for `COc1cc(SC)ccc1C(=O)Nc1nc(C)cs1` is 14.8% (inactive).

A further experiment has as its target Photoreceptor-specific nuclear receptor (Homo sapiens) (UniProt Q9Y5X4). The experiment can be described thus: retest of NR2E3-NCOR disrupting agonists – cell-based, luminescence, CHO-S two-hybrid, confirmation (AID 624378;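 active = average inhibition above a cutoff equal to the mean inhibition of all tested compounds plus one SD, cut at about 70% in these data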;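 also: 0% = DMSO in NR2E3 cells and 100% = DMSO in cells lacking NR2E3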). To be noted: CHO-S mammalian two-hybrid NR2E3-NCOR, luciferase luminescence; at 3.98 µM; hits give high values.
In the case of `C=CCC1(CC=C)CCCN1C(=O)c1cc(COc2ccc(-n3cncn3)cc2)on1`, the inhibition is 97.4% (active).
In the case of `O=C(OC12CC3CC(CC(C3)C1)C2)c1ccc(NCc2cc(O)ccc2O)cc1`, the inhibition was 78.1% (active).
On the same count and under the same terms, with `CC(C)(C)Nc1nc(-c2ccccn2)nc2ccccc12` the figure was 99.2% (active).

System in another experiment: not listed separately
The experiment can be described thus: nonselective effects on VP16 transactivation – cell-based, luminescence, CHO-S, high throughput, counter-screen for NR2E3 agonist project, confirmation (AID 624379;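 active = mean inhibition above a cutoff equal to the average over all tested compounds plus one standard deviation, cut at about 70% in these data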;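 also: luciferase from a UAS reporter driven by GAL4-VP16 transactivation; 0% = DMSO with VP16-transfected cells and 100% = DMSO with cells lacking VP16; higher means less reporter light so more repression of VP16 activity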). Particulars: CHO-S GAL4-VP16 luciferase reporter, at 3.98 µM, hits give high values. For orientation: Counterscreens check selectivity or assay interference.
On to `C=CCC1(CC=C)CCCN1C(=O)c1cc(COc2ccc(-n3cncn3)cc2)on1`, for which the inhibition was 86.5% (active).
`O=C(OC12CC3CC(CC(C3)C1)C2)c1ccc(NCc2cc(O)ccc2O)cc1`: the inhibition is 18.6% (inactive).
On the same count and under the same terms, with `CC(C)(C)Nc1nc(-c2ccccn2)nc2ccccc12` the figure was 49.7% (inactive).

System in another experiment: not listed separately
As to the kind of experiment: StAR promoter reporter inhibitors, counter-screen for LRH-1 inverse agonist project, cell-based, luminescence, high throughput (AID 651611). To be noted: StAR promoter luciferase reporter counterscreen, at 3.6 µM, hits give high values.
As to `C=CS(=O)(=O)N(Cc1ccccc1Br)[C@H](CO)Cc1ccccc1`, the inhibition is 20.1% (inactive).
The same measure, in the same setting: the figure for `CCCCCc1ccc(OCCCC[n+]2cccc(C)c2)c(CCCCC)c1` is 31.7% (active); for `Cc1cc(C)cc(NC(=O)c2ccc([N+](=O)[O-])o2)c1` it is 53% (active); for `CCN1/C(=C\c2ccc3cc(C)ccc3[n+]2CC)Sc2cc(C)c(C)cc21` it is 32.8% (active).
Still for that read-out and setting: with `CCOc1ccc(-c2c[n+]3c(n2-c2ccccc2)CCCCC3)cc1` the figure was 22.6% (inactive); with `COc1ccc(OC)c(NC(=O)c2nnn(Cc3ccccc3C)c2N)c1`, 20.2% (inactive).
Still for that read-out and setting: with `Brc1ccc(C2=Nn3c(nnc3-c3n[nH]c4c3CCC4)SC2)cc1` the figure was 50.6% (active).
Turning to `O=C(N/N=C\c1ccc([N+](=O)[O-])s1)c1cncc(Br)c1`, the inhibition is 57.4% (active).
On the same count and under the same terms, with `c1ccc(-c2csc3ncnc(NCC4COc5ccccc5O4)c23)cc1` (centres undefined) the figure was 34.8% (active); with `COc1ccc(-c2n(Cc3ccccc3)c3ccccc3[n+]2Cc2ccccc2)cc1`, 76.3% (active).
The same measure, in the same setting: with `O=C(OC12CC3CC(CC(C3)C1)C2)c1ccc(NCc2cc(O)ccc2O)cc1` the figure was 66.5% (active); with `COc1ccc(-c2cn(-c3ccccc3)c3[n+]2CCS3)cc1`, 18.2% (inactive); with `O=C(Nc1sc2c(c1C(=O)O)CCCCC2)c1ccccc1`, 1.22% (inactive).
The same measure, in the same setting: the figure for `Cn1nccc1C(=O)NC1CCCc2c1cnn2-c1ccc(C(C)(C)C)cc1` (centres undefined) is 42.5% (active); for `C#CC(=O)N(c1ccc(OC)c(OC)c1)C(C(=O)NC1CCCC1)c1cccs1` (centres undefined) it is 17.7% (inactive).
Consider `c1ccc(C[n+]2cccc3c4ccccc4ccc32)cc1`, for which the inhibition was 41.7% (active).
The same measure, in the same setting: the figure for `CCN(CC)c1ccc(/C=N/NC(=O)c2cccc(S(=O)(=O)N3CCOCC3)c2)c(O)c1` is 79.2% (active); for `C[C@H]1CCC/C=C/[C@@H]2C[C@H](O)C[C@H]2[C@H](O)[C@H](S(=O)c2ccc(O)cc2)CC(=O)O1` (some centres undefined) it is 77.7% (active).
On the same count and under the same terms, the figure for `Cc1cc(C)c[n+](C(C)C(=O)c2ccc(-c3ccccc3)cc2)c1` (centres undefined) is 29.7% (active); for `c1ccc(CCNc2nc(-c3ccccn3)nc3ccccc23)cc1` it is 58.5% (active); for `Clc1cccc(CNc2ccn3nc(-c4ccc(OCc5ccccc5)cc4)cc3n2)c1` it is 23.4% (inactive).
`CCOC(=O)c1c2c(n(-c3ccc(OC)cc3)c1C)C(=O)C(=O)c1ccccc1-2`: the inhibition is 63% (active).
Same read-out and setting: with `Cc1ccc2c(c1C)-c1c(ccc(C)c1C)C(=O)C2=O` the figure was 64.4% (active); with `COc1ccc(-c2c[n+](CC(=O)OC3CC(C)CCC3C(C)C)c3n2CCC3)cc1` (centres undefined), 20.9% (inactive); with `CCOC(=O)c1sc(N(Cc2ccccc2)C(=O)COC(=O)c2ccc(O)cc2)nc1C`, -92.1% (inactive).
On the same count and under the same terms, the figure for `CCC(C)Nc1nc(-c2ccccn2)nc2ccccc12` (centres undefined) is 45.6% (active); for `Cc1sc(NC(=O)c2ccco2)c(C(c2cccnc2)N2CCN(c3ccc(F)cc3)CC2)c1C` (centres undefined) it is 24.4% (inactive).
In the case of `Cc1ccnc(NC(=O)CCCOc2cc(=O)n(C)c3ccccc23)c1`, the inhibition was 61% (active) and 59.3% (active).
Still for that read-out and setting: the figure for `CCOc1cc(/C=C2\CCC/C(=C\c3cc(Cl)c(O)c(OCC)c3)C2=O)cc(Cl)c1O` is 11.2% (inactive).
Same read-out and setting: with `CCCOc1ccc(Br)cc1CSC(=N)N` the figure was 9.34% (inactive); with `CC(C)(C)c1ccc(C2CC2C(=O)N/N=C\c2ccc[nH]2)cc1` (centres undefined), 80.9% (active); with `CCC1C/C(=C\c2cccnc2)C(=O)/C(=C/c2cccnc2)C1` (centres undefined), 60.2% (active).
Turning to `CC(C)(C)Nc1nc(-c2ccccn2)nc2ccccc12`, the inhibition was 69.1% (active).
